Source: PubChem
An excerpt weighted towards active compounds, which were near 0.5% of everything screened.
TR SRC2 fluor cs = Texas Red fluorescence interference in TRb-SRC2 counter-screen | TRb/SRC2 Texas Red total fluorescence interference | hit rate 0.29% among 280,000 | Potency, µM (doses to about 106 µM), for the others: at the highest dose fluorescence change, negative = quenching | AID 1479; active = well fitted curve in either direction with a large enough effect; inconclusive = small, poorly fitted or top-dose-only effect; also: potency is read from the fitted curve at half-maximal effect; % is scaled to controls: 0 for no effect and ±100 for the full control effect
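Flags fluorescent or light-absorbing compounds by total fluorescence, S + 2P, at 555 nm excitation and 632 nm emission. Mixture: 20 nM Texas Red SRC2 peptide, 0.6 uM human TRb LBD, 1 uM T3, 5% DMSO; compound exposure 5 h at ambient temperature.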
Menin-MLL TR inh = inhibitors of human menin-MLL interaction, mutant MLL peptide | AID 1768 | O00255 | Menin + Texas Red MLL mutant peptide, fluorescence polarization | Potency, µM (top dose mostly 61.6 µM), without a hit: top-dose FP activity change, negative = inhibition, actives largely listed as inhibitors | hit rate 0.23% among 270,000; active = well fitted inhibition curve with a large enough effect in the polarisation, with a control signal flat, not every such curve was filed as active; inconclusive = small, poorly fitted or top-dose-only effect, or effect the other way, or a change in a side signal; inactive = no such curve, though single readings can be large or run the other way; the % refers to the polarisation; also: potency is read from the fitted curve at half-maximal effect; % of control where 0% means no effect
TRb-SRC2 inh = inhibitors of human thyroid hormone receptor beta-SRC2 interaction. AID 1469. Potency, µM (series often up to 106 µM), for inactives: at the top dose activity change, negative = inhibition, actives largely listed as inhibitors. TRbeta-SRC2 peptide binding, fluorescence polarization; receptor liganded with 1 µM T3. hit rate 0.065% among 280,000. P10828;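 also: potency is read from the fitted curve at half-maximal effect; plate controls were bound peptide for no effect and peptide without receptor for full effect; nearly all actives have a fitted effect of over 50% in size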
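TRb LBD 0.6 uM + Texas Red SRC2 peptide 20 nM, 1 uM T3, Tris buffer w/ 5% DMSO; compound pinned, 5 h RT; FP read ex 555/em 632; normalized to unbound and bound controls.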
MLL CXXC-DNA inh = inhibitors of human MLL CXXC domain-DNA interaction; MLL-CXXC / FITC-HOXA9 DNA fluorescence polarization; hit rate 0.037% among 290,000; Potency, µM (titrated, usually from 115 µM), without a hit: top-dose activity change, negative = inhibition, usual class: inhibitors; AID 2662; Q03164; active = well fitted inhibition curve with a large enough effect in the polarisation, with a control signal flat, not every such curve was filed as active; inconclusive = small, poorly fitted or top-dose-only effect, or effect the other way, or a change in a side signal; inactive = no such curve, though single readings can be large or run the other way; the % refers to the polarisation; also: potency is read from the fitted curve at half-maximal effect
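Purified MLL-CXXC (added from a 7 uM solution) was preincubated 5 min at ambient with pinned compounds in 50 mM Tris-HCl pH 7.5, 50 mM NaCl, 1 mM DTT, 0.05% BSA. Fluorescein-labeled HOX-A9 DNA (50 nM solution) followed, 30 min, then polarization read.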
GoLoco inh red = inhibitors of human Gai1-RGS12 GoLoco interaction (red fluorophore); P63096; Gai1:RGS12 GoLoco peptide FP, rhodamine, 10 min; Potency, µM (titrated, usually from 61.6 µM), for inactives: top-dose activity, negative = inhibition, most hits filed as inhibitors; hit rate 0.44% among 230,000; AID 880; active = well fitted inhibition curve with a large enough effect, not every such curve was filed as active; inactive = no such curve, though single readings can be large or run the other way; also: potency is read from the fitted curve at half-maximal effect; % is scaled to controls: 0 for no effect and ±100 for the full control effect; nearly all actives have a fitted effect of over 30% in size
Menin MLL FP FL = menin-MLL binding inhibition, fluorescein peptide; Fluorescence polarization, fluorescein-MLL peptide displacement from menin; FP activity change, % at 61.4 µM; 290,000 tested, under 10 active; active = well fitted curve in the direction sought with a large enough effect in the polarisation, not every such curve was filed as active; inconclusive = small, poorly fitted or top-dose-only effect, or effect the other way, or a change in a side signal; inactive = no such curve, though single readings can be large or run the other way; the % refers to the polarisation; also: % of control where 0% means no effect
MLL CXXC FP-Fl = disrupts human MLL CXXC domain binding to DNA | shares compounds with MLL CXXC-DNA inh | MLL CXXC-DNA binding, fluorescein FP | Potency, µM (top dose mostly 345 µM), inactives show top-dose activity change, negative = inhibition, actives largely listed as inhibitors | hit rate 70% among 200 | AID 624160; also: potency is read from the fitted curve at half-maximal effect; nearly all actives have a fitted effect of over 80% in size
MLL CXXC FP-TR = inhibitors of human MLL CXXC domain-DNA interaction, Texas Red format; shares compounds with MLL CXXC-DNA inh; MLL CXXC-DNA binding, Texas Red fluorescence polarization; Potency, µM (top dose mostly 345 µM), for the others: at the highest dose activity change, negative = inhibition, actives largely listed as inhibitors; hit rate 40% among 200; AID 624161; also: potency is read from the fitted curve at half-maximal effect; % is scaled to controls: 0 for no effect and ±100 for the full control effect; nearly all actives have a fitted effect of over 75% in size
MLL CXXC TRF = inhibitors of human MLL CXXC domain-DNA interaction, HTRF format; AID 624162; shares compounds with MLL CXXC-DNA inh; MLL CXXC-DNA binding, HTRF, biochemical; hit rate 30% among 210; Potency, µM (highest dose often 172 µM), for the others: top-dose activity change, negative = inhibition, hits mostly inhibitors; also: % is scaled to controls: 0 for no effect and ±100 for the full control effect; nearly all actives have a fitted effect of over 80% in size
Starred values were filed as active, the others as inactive; ? = inconclusive; / = no result given; [ ] = remark or other dose. Unless noted, calls follow the shape of the dose curve; as a rule, active = well fitted curve in the direction sought with a large enough effect; inconclusive = small, poorly fitted or top-dose-only effect, or another doubt; inactive = no such curve, though single readings can be large; an effect the other way counts as inactive or inconclusive.

SMILES | TR SRC2 fluor cs | Menin-MLL TR inh | TRb-SRC2 inh | MLL CXXC-DNA inh | GoLoco inh red | Menin MLL FP FL | MLL CXXC FP-Fl | MLL CXXC FP-TR | MLL CXXC TRF
CS(=O)(=O)c1ccc(Cl)cc1 | -1.4%[201 µM] | / | 2.5%[201 µM] | / | / | / | / | / | /
O=C(O)c1ccccc1-c1c2cc(Br)c(=O)c(Br)c-2oc2c(Br)c(O)c(Br)cc12 | 28.2µM*[fluorescent] | ? | ? | ? | / | ? | 0.633µM* | 5.03µM* | -61.7%
Cc1ccc(O)c(Nc2nc(-c3ccccc3)nc3ccccc23)c1 | / | ? | / | 15.9% | / | -1.9 | / | / | /
O=C(O)c1ccc2c(c1)C(=O)/C(=C\c1ccco1)C2=O | ? | ? | 2.9% | 31.6µM* | -13.7% | 4.2 | 22.5µM* | 17.8% | 48.5µM*
CCCCC(CC)C(=O)OCCOCCOCCOC(=O)C(CC)CCCC (centres undefined) | -3.4%[201 µM] | / | 1.0%[201 µM] | / | / | / | / | / | /
O=C1OC(c2ccc(Cl)cc2)/C(=C(/O)c2ccccc2)C1=O (centres undefined) | -1.7% | 34.3% | -17.2% | ? | -10.3% | -1.8 | 5.2% | 126µM* | 30.5%
CC(C)CC(=O)n1nc(-c2ccco2)nc1NCc1ccc(Cl)cc1 | -8.8% | / | 4.6% | / | / | / | / | / | /
O=C1C(=Cc2cccs2)C(=O)c2ccccc21 | 0.6% | 10.4% | -2.1% | ? | -2.1% | -4.4 | 22.5µM* | ? | 15.0%
Cc1ccc(/C=C2/C(=O)c3ccc(C(=O)O)cc3C2=O)o1 | -11.9% | ? | 15.9% | 39.8µM* | 243.7% | ? | ? | ? | 38.5µM*
CCOC(=O)c1c(NC(C)=O)sc2c(OCCN(CC)CC)c(Br)ccc12 | -2.6%[53 µM] | ? | -0.9%[53 µM] | 35.5µM* | 9.4% | 1.6 | 113µM* | 4.9% | 2.1%
O=C(O)c1cc(N=Nc2ccc([N+](=O)[O-])cc2)ccc1O | -6.3% | / | 10.7% | / | 4.0%[14.2 µM] | / | / | / | /
CCCCCNCCCCC | -5.8%[201 µM] | / | 7.5%[201 µM] | / | -3.1% | / | / | / | /
O=C1C=C(N2CCN(c3ccccn3)CC2)C(=O)c2c(O)ccc(O)c21 | / | / | / | / | 6.1%[14.2 µM] | / | / | / | /
O=C(O)c1ccc(NC2=C/C(=N/S(=O)(=O)c3ccccc3)c3ccccc3C2=O)cc1 | -9.4% | ? | ? | ? | 0.9% | -5.3 | ? | ? | 77.3%
CC1=C[C@@H](O)CC(C)(C)[C@@H]1/C=C/C(C)=C/C=C/C(C)=C/C=C/C=C(C)/C=C/C=C(C)/C=C/C1=C(C)C[C@H](O)CC1(C)C | / | -17.3% | / | 6.4% | / | -2.4 | / | / | /
O=C(OCC1OC(OC(=O)c2cc(O)c(O)c(OC(=O)c3cc(O)c(O)c(O)c3)c2)[C@@H](OC(=O)c2cc(O)c(O)c(OC(=O)c3cc(O)c(O)c(O)c3)c2)C(OC(=O)c2cc(O)c(O)c(OC(=O)c3cc(O)c(O)c(O)c3)c2)C1OC(=O)c1cc(O)c(O)c(OC(=O)c2cc(O)c(O)c(O)c2)c1)c1cc(O)c(O)c(OC(=O)c2cc(O)c(O)c(O)c2)c1 (some centres undefined) | 15.8µM*[quencher] | ? | ? | 63.1µM* | -14.2% | ? | 3.56µM* | 4.48µM* | 0.385µM*
CCOc1ccccc1-c1nnc2n1N=C(c1cc(OC)cc(OC)c1)CS2 | -1.6% | -15.2% | 3.1% | / | / | 2.2 | / | / | /
Cn1cc(C(=O)[C@@H]2CCc3[nH]cnc3C2)c2ccccc21 | / | 3.7% | / | -10.6% | / | 3.6 | / | / | /
CC(C)Nc1nc(N)nc(Cl)n1 | 0.0%[201 µM] | / | -1.9%[201 µM] | / | / | / | / | / | /
CCCCOCC(C)O (centres undefined) | -0.9%[201 µM] | / | 4.5%[201 µM] | / | / | / | / | / | /
COc1ccc(C(C[N+](=O)[O-])C2(c3ccc(OC)c(OC)c3)C(=O)c3ccccc3C2=O)cc1 (centres undefined) | -2.6% | 10.0% | -4.6% | ? | 1.2% | 2.1 | 25.3% | 18.0% | 23.3%
O=C1c2ccccc2-c2n[nH]c3cccc1c23 | -10.2% | ? | 3.2% | ? | 5.4% | ? | 35.6µM* | ? | 17.9%
CC(Cl)(Cl)C(=O)OCCOc1cc(Cl)c(Cl)cc1Cl | -0.4%[201 µM] | / | -3.3%[201 µM] | / | / | / | / | / | /
CNc1nc(Cl)nc2c1ncn2CC(COC(=O)C(C)(C)C)COC(=O)C(C)(C)C | -4.5% | 10.3% | -4.6% | / | / | 4.8 | / | / | /
Nc1ccc2cc3ccc(N)cc3nc2c1 | -9.1% | -14.8% | -2.2% | ? | 5.6% | ? | 1.13µM* | 35.6µM* | ?
SMILES | TR SRC2 fluor cs | Menin-MLL TR inh | TRb-SRC2 inh | MLL CXXC-DNA inh | GoLoco inh red | Menin MLL FP FL | MLL CXXC FP-Fl | MLL CXXC FP-TR | MLL CXXC TRF
C=Cc1c(C)/c2[n-]/c1=C\c1[n-]c(c(CC)c1C)/C=c1\[n-]c3c(c1C)C(=O)C(C(=O)[O-])C=3c1[n-]c(c(C)c1CCC(=O)[O-])\C=2.[Cu].[Na+].[Na+] (centres undefined) | 25.1µM*[quencher] | ? | 44.7µM* | ? | -5.0% | -26.5 | 44.8µM* | 126µM* | 7.69µM*
CCCNC(=O)Cn1c(=O)/c(=C\c2ccc(-c3cccc([N+](=O)[O-])c3)o2)s/c1=C\C(=O)C(C)(C)C | -0.6%[53 µM] | ? | -4.7%[53 µM] | -7.6% | -59.4% | -3.0 | / | / | /
NC(=O)CN1C(=O)C(=O)N(Cc2cccc(Cl)c2)C1=O | / | 3.3% | / | ? | / | 1.6 | 66.2% | -9.1% | -3.0%
CCn1c(=O)c2ccccc2n(Cc2ccc([N+](=O)[O-])cc2)c1=O | / | 21.8% | / | ? | / | -3.0 | ? | ? | 22.1%
C#CCOc1ccc(/C=C2/C(=O)N(c3cccc(C(=O)O)c3)N=C2C)cc1OC | / | ? | / | 44.7µM* | / | -1.8 | 44.8µM* | 71.1µM* | 96.8µM*
CCOc1cc(CNCc2ccccc2)ccc1OCc1ccc(Cl)cc1 | / | ? | / | -13.5% | / | -4.7 | / | / | /
Brc1ccc(Oc2ccc(Br)cc2)cc1 | -2.8%[201 µM] | / | 1.0%[201 µM] | / | / | / | / | / | /
CCn1c(CSc2n[nH]c(N)n2)nc2cc(C(=O)O)ccc21 | 35.5µM*[fluorescent] | ? | 28.2µM* | 35.5µM* | 3.55µM* | -26.0 | 113µM* | 113µM* | 6.5%
CCOC(=O)c1c(S(=O)(=O)N2CCC(C(=O)N3CCN(c4cc(C)ccc4C)CC3)CC2)c(C)n(C)c1C | -2.5% | / | -1.7% | / | / | / | / | / | /
COC(=O)c1ccccc1 | -1.0% | / | -2.1% | / | 7.5% | / | / | / | /
Fc1ccccc1COc1ccc(Br)cc1CNCc1cccnc1 | -0.2% | ? | 1.1% | ? | 2.4% | -4.7 | ? | ? | -9.5%
S=C(NC1CCCCC1)N1CCN(C2CCCCC2)CC1 | -4.3% | ? | 4.2% | ? | 8.3% | -10.5 | ? | 13.7% | -0.3%
O=C(CSC1=NS(=O)(=O)c2ccccc21)Nc1ccccc1 | 1.7% | -0.8% | -5.5% | 31.6µM* | -26.1% | 0.7 | -1.7% | 113µM* | 24.3µM*
